# Tested on: PPARg:RXRa (NR concentration 180 nM, RXRa partner concentration 90 nM)
# Experiment: PBM binding z-score (relative to random genomic background probes); higher = stronger binding; sequences stand for … in GC…GCGATTGACAGCGTAGAATGAAGG
# Outline: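 On custom Agilent 4×180K arrays, double-stranded probes with 34-nt variable regions carried direct-repeat seeds, single-nucleotide variants, half-site ablations or random human genomic background. Ligand-free nuclear receptor dimers were applied for 1 h, and binding was read with antibodies against each partner (one per run). Binding z-scores come from regression-normalized fluorescence, with the random background probes as reference.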
row,Sequence,PBM binding z-score
1,CCTTACGGGACACTGACAGGTTATAGCATTTGGA,0.499
2,AGAACGAGGGCAATGAGTTGAGAGCACGGGTGGC,1.39
3,CCTGCTAGGTCAATGGTCGGCTAAAGCAGCTCGC,3.48
4,CCGACTGGGGCTAAGGTTACCATACTCAGTACGA,5.47
5,CTTCCAAGGTCAATGCTAGGTCAGTGAAAGCATT,4.42
6,CATACTGGGCCAAAGGTCATTGATTCCAATGCTC,11.9
7,AGAACGAGGGCACGCTGAGTTGCTAGCAGAGTAG,1.85
8,CCTCGGAGGACCACAGGAGGTCAGAGCTGCCAGA,0.00464
9,AGTCAAAGTTCAGGACGAGGTTACGTAAAGCACG,5.02
10,TCTAGTTGGTCACGGACGTCACACACGACGGGTA,1.24
11,TAGCCTAGGTCATTGCGCCAGTATAGTACGCATC,2.25
12,TCTTTTAGATCAAGCAGGTTAAGAAAGCCTGAGT,-0.669
13,CATACAGGGTCAGCTAGGCCACAGTAGGGACGGC,3.75
14,GCTAGTTGGTCAGTAAAAGGTCACACGCCGGTCG,3.32
15,ACAGACAAGTGAGTGAAGGTAACTCAGCTGGACG,0.674
16,CCTACTGGGCCATTCAGAGGTCTTTGATCATATG,0.251
17,CCGACTGGGGTAGAAAGGTTACCATACCATCCGG,2.04
18,CCGACTGGGGCATAAGGTTAGCATAAGCCAGCCC,1.7
19,CGTCAAAGTTCCACTAAGGTAACGTAAAGCACGC,0.459
20,CCGACTGGGGCAGATAGGTTACCATACCATCCGG,0.914

row,Sequence,PBM binding z-score
1,CATACAGGGTCAGCTAGGCGAGAGTAGGGACGGC,2.92
2,GGAACGAGGGCAAGTTGATCGCAGAGTTTGATGG,0.859
3,ACAGACAGGTGATGAAGCTAACTCAGGCTATCAT,0.522
4,GCATATAGGTAATACAAGGTAAAAGTCCGATTGT,1.14
5,TCTGGGAGGACACGAAAGGTCAGAGCTCGACATC,1.49
6,CCGACTGGGGCAAAGTTACCATAACGCACAGCCA,4.27
7,AGAATGAGGTTAAGATGAGGGAAACAGAATACAT,2.55
8,ATATGTAGATTATCGGGTCATTCAGTTTGCGCAT,1.63
9,TCATATTGGTAAAGGTGAAAGTCGAACGATATGA,1.89
10,TCTCGGAGCACACGAAGGTCAGAGCTTTCCAGAG,0.118
11,CAAACTAGGTCAAGAGATCAAAGTCCGCTTCCCG,8.04
12,ATCGAAAGGTCGAGGGTGAGTATACCCACCCGAA,3.72
13,CAGCCTAGGTCAGGGCCAGTATTGGAGGAACGTT,0.396
14,ATCGAAAGGTCGAAGGTGAGTGTACCCACCCGAA,4.86
15,CGAACTAGGTTAAGGACAGTGAATCTCCGCACGC,2.85
16,TCATATAGGTAATACAGGTGAAAGCCGGCATCTA,1.68
17,CCTGCTAGGTCATCGTCAGCTAATCTACAGTATG,2.06
18,TCTTGGAGATCAACAGGAGGTTAAGAAAGATCGA,0.02
19,GCGACTGGGGCAAAGCAGGTTACCATAAGGTTGG,1.19
20,TAGCCTAGGTCATGGACCAGTATACCACGCGAAC,3.5
